“And” between values parts separate entries of the source, which are not always exact repeats. Equal values may be shown once. This is part of a sample that, as a whole, favours compounds with a hit. Of some 83,000 tested, about 20% had one in any assay.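 For each line, cells grew in 96-well plates with the test compound present at a single concentration for 48 hours.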 The source made the active and inactive calls. How the source made its calls: active means growth percent below 10; inactive means the rest.

This assay concerns MDA-MB-468 breast. The experiment in a line: NCI-60 one-dose screen, 48 h (100 = growth as untreated, 0 = no growth, -100 = all killed). To be noted: 10 µM unless noted.
`CCOC(=O)N1CCN(CCCCl)CC1`: the growth is 97.4% (inactive).
Next, `CCN(CC)CCNC(=O)c1cn2ncnc(Oc3ccc(NC(=O)Nc4ccc(Cl)c(C(F)(F)F)c4)cc3)c2c1C`: -80.7% (active); `COc1cc(OC)cc(-c2ccc(-c3ccc(C(=N)N)cn3)s2)c1`: 64.4% (inactive); `C#CCn1cc(C=C2C(=O)N(C)C(=O)N(C)C2=O)c2cc(Cl)ccc21`: 103% (inactive).
Next, `CCOC(=O)c1nnn(Cc2cc(=O)oc3ccc(O)cc23)c1C`: 108% (inactive); `Cc1ccc(/C=C/CC(=O)Nc2ccc(C(=O)Nc3ccc(F)cc3N)nc2)cn1`: 4.55% (active); `COc1ccc(S(=O)(=O)NCCCNc2nccc(-c3c(-c4ccc(F)cc4)nc4sccn34)n2)cc1`: 61.2% (inactive).
As to `CN1CCN(c2ccc(-c3ccc4ncc(C#N)c(Nc5ccc(F)c(Cl)c5)c4c3)cn2)CC1`, the growth is 10.6% (inactive).
As for `CSc1nc(=O)n(Cc2ccc(Cl)cc2)c(=O)[nH]1`, the growth is 121% (inactive).
Next, `CC(=O)N(C)C1CCc2c(sc(NC(=O)c3ccc(C(C)(C)C)cc3)c2C(N)=O)C1` (stereo not given): 86.6% (inactive).
Next, `CCN(CC)P(=O)(N(CC)CC)N(CCCSC/C=C(\C)CC/C=C(\C)CCC=C(C)C)CCCN1CCN(C)CC1`: 92.4% (inactive); `O=C(C[n+]1ccccc1)c1ccc2ccccc2c1`: 88.1% (inactive).
Next, `Clc1cc(Cl)cc(N2N=C(c3cccc(Nc4ccncc4)c3)CC2c2ccc(Br)cc2)c1` (stereo not given): 44.9% (inactive).
Turning to `Cn1c(=O)c2c(nc(Cl)n2CCl)n(C)c1=O`, the growth was 106% (inactive).
In the case of `COc1ccccc1N1CCN(CCn2c(=O)c3c(c4ccccc4n3C)n(C)c2=O)CC1`, the growth was 92% (inactive).
Next, `CSc1nc(NCCCNc2ccnc3cc(Cl)ccc23)cc(-c2ccccc2)n1`: 11.3% (inactive); `CC1CCN(C(=O)OCc2nc3nc(Cl)nc(N4CCOCC4)c3[nH]2)CC1`: -59.5% (active); `C#CCn1cnc2cnc(Nc3cccc(NC(=O)C=C)c3)nc21`: 55.1% [6.25 µM] (inactive).
Next, `CCn1c(=O)c2c(=O)c3c4c(oc3oc2c2ccccc21)C(=O)c1ccccc1C4=O`: -29.6% (active); `COc1ccc(-c2ccc(C)n2-c2ccc(-c3nc4ccccc4s3)cc2)cc1`: 3.77% (active).
As for `CCOC(=O)/C(=C(\C)N)C1CC(=O)NC1=O` (stereo not given), the figure is 92.3% (inactive).
Take `NC1CCC(Nc2nc(NCc3ccc(-c4ccco4)nc3)c3ncn(C4CCCC4)c3n2)CC1` (stereo not given): the growth is -54.3% (active).
As to `c1ccc(-c2n(Cc3ccc4ccccc4n3)cc[n+]2Cc2ccc3ccccc3c2)cc1`, the growth was -33.5% (active).
Turning to `O=C1CCC/C=C\C[C@H]2C=CC(=O)/C2=C/C[C@H](CCc2cccc(C(F)(F)F)c2)O1`, the growth is -38.3% (active).
Next, `Cc1cccc(C[C@H](NC(=O)Nc2ccc(C)cc2F)C(=O)N[C@@H]2C(=O)N3C[C@H](O)C[C@H]3C(=O)N3CCN(C)C[C@H]3C(=O)N[C@@H](C)C(=O)N3C[C@H](C)C[C@H]3C(=O)O[C@H]2C)c1`: 6.46% (active).
As for `Nc1cc(-c2nc3sccn3c2-c2ccnc(NCCCNS(=O)(=O)c3ccc(F)cc3)n2)ccc1F`, the figure is 41.7% (inactive); as for `COc1ccc(/C=C/c2nc(N3CCOCC3)c3cc(F)c(F)cc3n2)cc1OC`, -6.96% (active).
Regarding `C/C(=C\c1cc(Cl)ccc1OCC(=O)O)[N+](=O)[O-]`, the growth was 112% (inactive).
As for `COc1ccc(C(=O)c2cc3c(N)c(C(=O)Nc4ccccc4)sc3nc2C)cc1`, the figure is 3.89% (active); as for `Cc1ccncc1C(N)=O`, 93.8% (inactive).
Take `CN(C)c1ncc(-c2ccc(C(F)(F)F)cc2)c(NC2CCCCCC2)n1`: the growth was 29.5% (inactive).
`NC1CC2(CCN(c3cnc(C(=O)Nc4cc(F)cc5cccnc45)cn3)CC2)C1`: the growth was 50.6% (inactive).
As for `COc1ccc(C(=O)c2cc(C)c(OC)c(C)c2)c(OC)c1O`, the figure is 20.4% (inactive); as for `COc1cc(OC)c(C(=O)/C=C/c2ccc(C#N)cc2)c(OC)c1`, -6.07% (active).
Next, `C/C(=C\c1csc(C)n1)[C@@H]1C[C@@H]2O[C@]2(C)CCC[C@H](C)[C@H](O)[C@@H](C)C(=O)C(C)(C)[C@@H](O)CC(=O)N1`: 22.4% (inactive); `Cc1nc2ccccc2c(/C=C/c2ccc(Cl)cc2)c1C(=O)/C=C/c1cccs1`: 79.7% (inactive).
As for `CCOP(=O)(OCC)OC[C@]12CCC(C)(C)C[C@H]1C1=CC[C@@H]3[C@@]4(C)C/C(=C\c5cccnc5)[C@H](OP(=O)(OCC)OCC)C(C)(C)[C@@H]4CC[C@@]3(C)[C@]1(C)CC2`, the growth is -0.445% (active).
Next, `CN1CCC[C@]2(C)[C@H]3CC[C@@H]4[C@@H]5[C@H]6OC[C@@]5(CCC6(C)C)CC[C@@]4(C)[C@]3(C)CC[C@H]2C1(C)C`: 82% (inactive); `CC(C)(C)c1ccc(O)c(CNC2CCCCC2)c1`: 87% (inactive) and 87.7% (inactive); `COc1cc2c(=O)n(CCCN(C)C)c3c4cc5c(cc4ccc3c2cc1OC)OCO5`: 57.7% (inactive).

(Values after PubChem BioAssay (NCI).)
